CHX counter: counter-screen hit for Shiga toxin inhibitors, cycloheximide; cell reporter, cycloheximide protein synthesis inhibition counterscreen; max response, %; 300,000 compounds, 12% hits; AID 2314; in the data active means max response mostly above about 13%, no sharp cut-off; inactive means mostly below about 14%; further: read at 38.3 µM for the half of the compounds with a filed dose; 0% is about no effect
LASV entry inh: blocks Lassa virus binding to or entry into cells; 300,000 compounds, 1.2% hits; Potency, µM (highest dose often 37.9 µM), without a hit: at the highest dose activity change, negative = inhibition, most hits filed as inhibitors; Lassa virus pseudotype entry inhibition, cell reporter; calls by dose curve; tested in HEK293 cells; further: potency means the concentration at half of the fitted maximal effect; on the % scale 0 is the no-effect control and ±100 the full control effect; nearly all actives have a fitted effect of over 50% in size
Shiga inhibitor: blocks Shiga toxin action in Vero cells; inhibition, % at 38.7 µM; 290,000 compounds, 9.2% hits; Vero cells, Shiga toxin protein synthesis inhibition reporter; in the data active means inhibition mostly above about 28%, no sharp cut-off; inactive means mostly below about 43%; further: 0% is about no effect
AMA1 RON2 block: AMA1-RON2 (P. falciparum) interaction inhibition. AlphaScreen AMA1-biotinylated RON2 peptide binding. Potency, µM (series often up to 58.2 µM), without a hit: at the top dose activity change, negative = inhibition, actives largely listed as inhibitors. 360,000 compounds, 0.2% hits. AID 720542; active means well fitted inhibition curve with a large enough effect; inconclusive means small, poorly fitted or top-dose-only effect; inactive means no such curve, though single readings can be large or run the other way;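 further: potency means the concentration at half of the fitted maximal effect; 0% = vehicle wells and -100% = peptide control; nearly all actives have a fitted effect of over 45% in size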
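AMA1 (3D7) with his tag at 25 nM final met compounds first, then biotinylated RON2 peptide at 25 nM; detection used donor plus acceptor beads, 10 µg/mL apiece, read by AlphaScreen after 30 min at room temperature.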
MARV entry inh: blocks Marburg virus binding to or entry into cells; Potency, µM (highest dose often 37.8 µM), for inactives: at the highest dose activity change, negative = inhibition, actives largely listed as inhibitors; 300,000 compounds, 1.8% hits; Marburg virus pseudotyped entry inhibition, cell reporter; AID 540276; calls by dose curve; tested in HEK293 cells; further: potency means the concentration at half of the fitted maximal effect; on the % scale 0 is the no-effect control and ±100 the full control effect
An asterisk follows results filed as active; i = inactive; ? = inconclusive; / = not tested or not shown; + = active, no number; [ ] = another dose, or the depositor's remark. This is one part of a sample in which hits are shown more often than they occur.

SMILES	CHX counter	LASV entry inh	Shiga inhibitor	AMA1 RON2 block	MARV entry inh
Cc1nc(-c2ccc(Cl)cc2)sc1C1(C)CC(c2c(Cl)cccc2Cl)=NO1 (centres undefined)	1	/	-2	-2%	/
COCCN(C(=O)c1cc2c(s1)CCCCC2)c1c(N)n(Cc2ccccc2)c(=O)[nH]c1=O	/	-9%	/	-3%	?
S=C(c1ccc2c(c1)OCO2)N1CCOCC1	-2	/	-5	-3%	/
Cc1ccc(NC(=O)CCc2nnc3ccc(N4CCC5(CC4)OCCO5)nn23)nc1	0	/	-10	-10%	/
COc1ccc(C/C(=N\OC(C)=O)c2ccc(OC)cc2)cc1	18*	-26%[46.1 µM]	23	0%	2%[46.1 µM]
CCCc1nc(SCC(=O)Nc2ccc(N3CCOCC3)cc2)c2ccccc2n1	0	13%	-2	-9%	0.71µM*
Cc1ccc(Nc2ncnc3c2nnn3Cc2ccccc2)cc1	23*	-18%	49*	12%	?
COC(=O)c1c(-c2ccc(C)cc2)csc1NC(=O)c1c(-c2ccccc2)noc1C	2	/	-2	/	7%
COc1cccc(C(=O)N2CCC(n3nccc3NC(=O)CCOc3ccccc3)CC2)c1	30*	/	28	-9%	/
COc1ccc(C2CC(=O)c3ccccc3O2)cc1 (centres undefined)	41*	24%	25	-6%	44%
CC(NC(=O)/C=C/c1ccco1)c1nc2ccccc2n1Cc1c(Cl)cccc1Cl (centres undefined)	22*	-1%	44*	9%[2.32 µM]	-18%
C#CC[N+]1(CC#Cc2ccccc2)CCOCC1	16*	25%	26	-14%	-1%
COc1ccc(Br)cc1CNC(=O)CCSCc1ccc(Cl)cc1	/	9%[46.1 µM]	/	/	/
CC(=O)O[C@H]1C(=O)[C@@]2(C)C([C@H](OC(=O)c3ccccc3)[C@]3(O)C[C@H](OC(=O)[C@H](O)[C@@H](NC(=O)c4ccccc4)c4ccccc4)C(C)=C1C3(C)C)[C@]1(OC(C)=O)CO[C@@H]1C[C@@H]2OC(=O)[C@H](C)NC(=O)c1ccc(-c2c3ccc(=O)cc-3oc3cc(O)ccc23)c(C(=O)O)c1 (some centres undefined)	22	/	+	/	/
CCn1c(CNC(=O)c2ccccc2Cl)cc2ccccc21	14	/	25	-7%	/
Cc1ccc2nc(-c3ccc(NC(=O)CSc4nc(N)cc(=O)[nH]4)cc3)sc2c1	30*	/	94*	-16%	/
O=C(NC(=S)Nc1ccc(Br)cc1)C1CCCCC1	9	/	-10	-2%	/
COC(=O)c1ccc([C@H]2/C(=C(\O)c3ccc(OC)cc3)C(=O)C(=O)N2Cc2ccco2)cc1	/	/	/	/	-4%
COc1ccc(-n2c(-c3ccc(C)cc3)nc3ccccc3c2=O)cc1	32*	-20%	58*	-10%	17%
COCCCNCCCCOc1ccc(Br)cc1Cl	-5	?	-7	-19%	?
C=CCOc1ccc(/C=N/O)cc1Cl	20*	13%	50*	-9%	?
CC(C)(C)C(=O)Nc1ccc(C(=O)OC2CCCCC2)cc1	50*	?	102*	-3%	?
Cc1cccc(NC(=O)c2sc(-n3nc(C)c(Cc4ccc5c(c4)OCO5)c3C)nc2C)c1C	/	6%[46.1 µM]	/	/	0%[46.1 µM]
O=C(Nc1ccc(Oc2cccnc2)cc1)c1cccc([N+](=O)[O-])c1	16*	0%	44*	10%	15%
CCN(CC)CCNC(=O)c1ccc(NC(=O)c2cc(S(=O)(=O)N3CCCCC3)ccc2N2CCOCC2)cc1	/	5%	/	-10%	?
SMILES	CHX counter	LASV entry inh	Shiga inhibitor	AMA1 RON2 block	MARV entry inh
CC(=O)c1ccc(NC(=O)CSC2=Nc3ccccc3N=C(c3ccc(F)cc3)C2)cc1	/	21%[46.1 µM]	/	/	/
Cc1ccc(S(=O)(=O)NCC(=O)N(c2ccccc2)C(C(=O)NCc2ccccc2)c2ccco2)cc1 (centres undefined)	0	?	-8	-22%	20µM*
CCc1cc2c(nc1CC)CCN(CCC(C)=NOC[C@H]1O[C@H](c3ccccc3)C=C[C@H]1Oc1ccc(OC)cc1)C2	/	/	/	/	-25%[14.2 µM]
COc1cc(NC(=O)C23CC4CC(C2)CC(n2cnc([N+](=O)[O-])n2)(C4)C3)cc(OC)c1	-2	-11%	-5	-4%	2.5µM*
O=C(NC(=S)NCc1ccccc1)c1ccc(Br)o1	12	/	27	/	/
COC(=O)Cc1ccc(NC(=O)c2cccs2)cc1	49*	5%	82*	0%	0%[46.1 µM]
COc1cccc(CNC(=O)Cn2cc3c(n2)-c2c(oc(C(=O)N4CCOCC4)c2C)CC3)c1	/	-2%[46.1 µM]	/	/	/
O=C(O)[C@H](Cc1ccccc1)NC(=O)N1CCN(c2ccc(F)cc2)CC1	1	/	-7	11%	/
CCC(CC)C(=O)N(C)c1c(C)nc2c(OCc3ccc(F)c(F)c3)cccn12	/	/	/	-4%	/
CC1(c2ccccc2)CC(C)(C)N(C(=O)C2CCCO2)c2ccccc21 (centres undefined)	4	-7%	-9	-9%	18µM*
O=C(Nc1cccc(-c2cccc(Cl)c2)c1)C1CCN(Cc2ccccn2)CC1	-5	10µM*	4	18%	?
COc1ccc2c(c1)[nH]c1c(=O)n(Cc3ccco3)cnc12	13*	?	39	1%	?
Cc1ccc(NC(=O)CSc2nc3ncc(Cl)cc3[nH]2)c(C)c1	-2	/	32	38%	/
COc1ccc2c(c1)[C@@H](NC(=O)C(F)(F)F)C1CCCCC21c1ccccc1 (some centres undefined)	/	/	/	/	-4%[14.2 µM]
Cc1ccc(-c2csc(NC(=O)C3=COCCO3)n2)cc1	42*	-27%	51*	-14%	?
O=C(CSc1nnnn1-c1ccccc1)NC(=O)Nc1ccc2c(c1)OCCO2	56*	9%	76*	-18%	?
O=C(Nc1ccc(F)cc1)c1ccc2ncsc2c1	59*	/	91*	14%	/
COc1cc2c(cc1OC)C1O[C@](CCCCN3C(=O)c4ccccc4C3=O)(C2)OC2=C1C(=O)c1ccccc1C2=O	-1	/	i	/	/
Nc1ccc(Oc2ccccc2-c2ccccc2)cc1	/	5.6µM*	/	22µM*	5.6µM*
O=C(CCNC(=O)C1CCN(S(=O)(=O)c2ccc(F)cc2)CC1)NCc1cccc(Cl)c1	-3	/	10	3%	/
Cn1c(=O)cc(SCC(=O)NCc2ccco2)c2ccccc21	-4	1%	13	-12%	11%
COc1ccc(OC)c(NC(=O)c2ccno2)c1	17	14%[46.1 µM]	46	-2%	0%[46.1 µM]
CCOc1ccccc1NC(=O)CN1C(=O)NC(Cc2c[nH]c3ccccc23)C1=O (centres undefined)	/	/	/	-12%	/
COc1ccc(OC)c(NC(=O)Nc2ccc3c(c2)CCC3)c1	19*	/	28*	-14%	/
Cc1cc(Cl)ccc1C(=O)C1CCCN(C(=O)c2cnn(C(C)C)c2)C1 (centres undefined)	8	/	19	-7%	/
SMILES	CHX counter	LASV entry inh	Shiga inhibitor	AMA1 RON2 block	MARV entry inh
CCCCNC(=O)C1(C)CCCCN1C(=O)c1ccc2c(c1)CCO2 (centres undefined)	/	/	/	-5%	/
Cc1ccc(OCc2nc(C#N)c(NCc3ccco3)o2)cc1	8	-26%	25	-24%	3%
C[C@@H]1CN([C@@H](C)CO)C(=O)CCCn2nncc2CO[C@@H]1CN(C)S(=O)(=O)c1ccc2ccccc2c1	/	/	/	24%	/
CC(=O)C1=NN(c2ccccc2)C(c2cccs2)N1c1ccc(N(C)C)cc1 (centres undefined)	15	21µM*	15	?	?
O=C(NCc1ccccc1)C(=O)Nc1cccc(C(=O)O)c1	61*	/	158*	6%	/
Cc1cc(N2CCOCC2)ccc1/C=C1\SC(=O)N(C(C)C)C1=O	39*	13%	74	0%	?
Cc1ccccc1OCC(=O)OCC(=O)Nc1ccc2c(c1)OCO2	/	0%	/	6%[11.6 µM]	-5%

Screening data from PubChem.
